The text below walks through data of PubChem BioAssay.

The source made the active and inactive calls.

In test [1] the test system is Plasmodium falciparum Sir2 (PF13_0152, Sir2A). In words: pfSir2 binders on small-molecule microarrays, primary screen, biochemical, small-molecule microarray, 635 nm fluorescence (AID 1098).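 Also: score merges spot fluorescence intensity with its signal-to-noise ratio.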 Conditions: small-molecule microarray binding, fluorescence 635 nm; higher = more signal.
A short description of test [2]: small-molecule microarray binders of probe aDKK1, primary screen, biochemical, biotinylated probe, 635/667 nm fluorescence (AID 1099).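 Also: score merges 667nm spot fluorescence with signal to noise across triplicate slides.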 Conditions: higher = more signal.
Test [3] can be described thus: small-molecule microarray binders of probe aCHRDL2, primary screen, biochemical, biotinylated probe, 635/667 nm fluorescence (AID 1100). Particulars: higher = more signal.
Test [4] in a line: splicing luciferase reporter signal modulators, primary screen, spliceosome inhibition project, cell-based, HEK293, splice +/- reporter (AID 1101).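 Also: HEK293 cells carrying a splicing-competent luciferase reporter gene; test concentration not given here.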 Particulars: luminescence, 24 h, higher = more signal, called active from +8 up or from −8 down.
Test [5] has as its target Fibroblast growth factor 10 (Homo sapiens) (UniProt O15520). In words: FGF10 binders on small-molecule microarrays, primary screen, biochemical, small-molecule microarray, 635 nm fluorescence (AID 1102). Conditions: FGF10 binding, fluorescence 635 nm, higher = more signal.
For test [6], the system named is glycogen synthase kinase-3 (GSK3A per assay name; protocol says GSK3B). In words: GSK3 binders on small-molecule microarrays, primary screen, biochemical, small-molecule microarray, 635 nm fluorescence, GSK3A (AID 1103). Also: the record names both GSK3A and GSK3B. Conditions: small-molecule microarray binding, fluorescence 635 nm; higher = more signal.
Test [7] addresses Epidermal growth factor receptor (Homo sapiens) (UniProt P00533). In words: EGFR binders on small-molecule microarrays, primary screen, biochemical, small-molecule microarray, 635 nm fluorescence (AID 1104).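 Also: score merges 667 nm emission intensity with spot signal to noise over triplicate slides.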 Conditions: EGFR binding, higher = more signal.
Test [8] concerns the target Follistatin-related protein 3 (Homo sapiens) (UniProt O95633). In words: FSTL3 binders on small-molecule microarrays, primary screen, biochemical, small-molecule microarray, 635 nm fluorescence (AID 1105).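 Also: score merges emission near 667 nm and signal to noise per printed spot across three slides.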 Particulars: FSTL3 binding, higher = more signal.
Test [9] addresses Dickkopf-related protein 1 (Homo sapiens) (UniProt O94907). In words: DKK1 binders on small-molecule microarrays, primary screen, biochemical, small-molecule microarray, 635 nm fluorescence scan (AID 1106).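 Also: score merges emission near 667 nm with signal to noise over three replicate slides.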 Conditions: DKK1 binding, higher = more signal.
Test [10] deals with Inhibin beta A chain (activin A). In words: INHBA (activin A) binders on microarrays, primary screen, biochemical, small-molecule microarray, 635 nm fluorescence scan (AID 1107).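 Also: mouse activin A protein probed at 4.33 µg/mL on printed slides; score merges bound-protein fluorescence near 667 nm with spot signal-to-noise.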 Particulars: small-molecule microarray binding, higher = more signal.
For test [11], the system named is Human papillomavirus type 1a protein E7 (residues 44-93). In words: HPV1a E7 fragment binders on microarrays, primary screen, biochemical, small-molecule microarray, residues 44-93, 635 nm fluorescence (AID 1108).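 Also: E7 fragment applied at 1 µg/mL in TBST for 1 h at 4 C; score combines spot fluorescence with its signal to noise ratio.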 Conditions: small-molecule microarray binding, fluorescence 635 nm; higher = more signal.
The nature of test [12]: modulators of HCV replicon luciferase signal, primary screen, HCV replication inhibitor project, Huh7 cells, luciferase reporter (AID 1109).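 Also: huh7 hepatoma cells harbouring a luciferase neomycin HCV replicon reporter; luciferase luminescence as measure of HCV replicon replication; test concentration not given here.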 Particulars: 48 h, higher = more signal.
In test [13] the target is Left-right determination factor 2 (Homo sapiens) (UniProt O00292). In words: LEFTY2 binders on small-molecule microarrays, primary screen, biochemical, small-molecule microarray, 635 nm fluorescence scan (AID 1110). Conditions: LEFTY2 binding, higher = more signal.
Left-right determination factor 2 (Homo sapiens), sequence (O00292 whole entry, looked up): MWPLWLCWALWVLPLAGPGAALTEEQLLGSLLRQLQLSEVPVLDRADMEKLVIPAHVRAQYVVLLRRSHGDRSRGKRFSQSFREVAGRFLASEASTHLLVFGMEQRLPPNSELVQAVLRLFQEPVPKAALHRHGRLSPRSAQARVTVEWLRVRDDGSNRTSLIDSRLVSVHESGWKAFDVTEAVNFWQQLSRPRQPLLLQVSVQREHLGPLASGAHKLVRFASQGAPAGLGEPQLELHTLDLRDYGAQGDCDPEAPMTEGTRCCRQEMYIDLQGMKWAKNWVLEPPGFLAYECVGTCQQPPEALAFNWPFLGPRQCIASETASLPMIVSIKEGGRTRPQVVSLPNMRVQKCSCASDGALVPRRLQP
Test [14] addresses Calmodulin-1 (Homo sapiens) (UniProt P0DP23). In words: CALM1 binders on microarrays, EGTA buffer, profiling panel, biochemical, small-molecule microarray, Cy5-labelled CALM1 (AID 1111).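 Also: labelled calmodulin applied in Tris saline Tween buffer holding calcium plus EGTA and DTT.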 Conditions: Cy5-CALM1 binding fluorescence, higher = more signal.
For test [15] the target is unchanged. In words: calcium-bound CALM1 binders on microarrays, profiling panel, artefact control for SMM control-protein annotation, biochemical, small-molecule microarray, Cy5-labelled CALM1, plus calcium (AID 1112).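 Also: score merges spot fluorescence with signal to noise from triplicate slides.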 Conditions: Cy5-CALM1 binding fluorescence, higher = more signal.
The nature of test [16]: small-molecule microarray binders of probe aWnt5a, primary screen, biochemical, biotinylated probe, 635/667 nm fluorescence (AID 1113).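 Also: score merges 667 nm fluorescence intensity with signal-to-noise per printed feature.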 Particulars: higher = more signal.
Test [17] is described as follows: small-molecule microarray binders of probe aShh, primary screen, biochemical, biotinylated probe, 635/667 nm fluorescence (AID 1114).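 Also: probe is biotin-labelled aShh protein from a stem cell growth factor screen; measures binding of labelled protein to compounds printed on the slide; score merges feature fluorescence at 667 nm with signal-to-noise.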 Conditions: higher = more signal.
Test [18] in a line: small-molecule microarray binders of probe aNog, primary screen, biochemical, biotinylated probe, 635/667 nm fluorescence (AID 1115).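 Also: probe is biotinylated aNog protein used at 0.15 µg/mL for 1 h at 4 C; z-score combines 667 nm fluorescence of each spot with its signal to noise.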 Conditions: higher = more signal.
Test [19] concerns the target Torsin-1A-interacting protein 1 (Homo sapiens) (UniProt Q5JTV8). In words: LAP1 binders from COS7 cell lysate, primary screen, small-molecule microarray, 635/667 nm fluorescence (AID 1116). Conditions: COS7-hLAP1 lysate binding, 635 nm fluorescence, higher = more signal.
For test [20], the target named is Alpha-bungarotoxin (Bungarus multicinctus) (UniProt P60615). In words: alpha-bungarotoxin binders on microarray, profiling panel, artefact control for SMM control protein annotation, biochemical, small-molecule microarray, Alexa647 label, 635/667 nm fluorescence (AID 1117). Conditions: alpha-BTX-A647 binding fluorescence, higher = more signal.
Alpha-bungarotoxin (Bungarus multicinctus), sequence (P60615 whole entry, looked up): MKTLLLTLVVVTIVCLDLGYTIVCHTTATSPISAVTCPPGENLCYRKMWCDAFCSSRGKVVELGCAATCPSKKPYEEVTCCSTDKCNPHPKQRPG

Fibroblast growth factor 10 (Homo sapiens), sequence (O15520 whole entry, looked up): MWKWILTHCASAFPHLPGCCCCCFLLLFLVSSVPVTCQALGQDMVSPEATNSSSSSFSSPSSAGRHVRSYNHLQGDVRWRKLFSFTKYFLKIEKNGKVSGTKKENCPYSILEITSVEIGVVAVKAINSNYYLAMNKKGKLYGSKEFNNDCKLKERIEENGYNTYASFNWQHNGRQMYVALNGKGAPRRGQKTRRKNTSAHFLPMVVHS
Torsin-1A-interacting protein 1 (Homo sapiens), sequence (Q5JTV8 whole entry, looked up): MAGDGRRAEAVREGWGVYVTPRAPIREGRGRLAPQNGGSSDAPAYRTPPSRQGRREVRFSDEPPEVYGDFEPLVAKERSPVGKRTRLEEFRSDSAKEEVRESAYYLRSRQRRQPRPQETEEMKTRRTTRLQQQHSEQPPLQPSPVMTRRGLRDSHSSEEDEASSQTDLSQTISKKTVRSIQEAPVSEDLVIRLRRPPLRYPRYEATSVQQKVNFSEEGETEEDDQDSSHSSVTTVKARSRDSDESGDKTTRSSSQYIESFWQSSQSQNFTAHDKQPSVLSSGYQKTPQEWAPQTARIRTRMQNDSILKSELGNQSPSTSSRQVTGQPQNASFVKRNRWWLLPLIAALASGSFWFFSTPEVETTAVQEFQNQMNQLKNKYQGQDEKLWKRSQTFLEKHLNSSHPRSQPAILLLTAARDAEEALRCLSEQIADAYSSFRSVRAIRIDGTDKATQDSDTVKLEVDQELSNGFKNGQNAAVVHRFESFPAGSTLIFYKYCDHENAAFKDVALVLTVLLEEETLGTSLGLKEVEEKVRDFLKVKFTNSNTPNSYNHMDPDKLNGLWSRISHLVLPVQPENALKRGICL
Epidermal growth factor receptor (Homo sapiens), sequence (P00533 whole entry, looked up): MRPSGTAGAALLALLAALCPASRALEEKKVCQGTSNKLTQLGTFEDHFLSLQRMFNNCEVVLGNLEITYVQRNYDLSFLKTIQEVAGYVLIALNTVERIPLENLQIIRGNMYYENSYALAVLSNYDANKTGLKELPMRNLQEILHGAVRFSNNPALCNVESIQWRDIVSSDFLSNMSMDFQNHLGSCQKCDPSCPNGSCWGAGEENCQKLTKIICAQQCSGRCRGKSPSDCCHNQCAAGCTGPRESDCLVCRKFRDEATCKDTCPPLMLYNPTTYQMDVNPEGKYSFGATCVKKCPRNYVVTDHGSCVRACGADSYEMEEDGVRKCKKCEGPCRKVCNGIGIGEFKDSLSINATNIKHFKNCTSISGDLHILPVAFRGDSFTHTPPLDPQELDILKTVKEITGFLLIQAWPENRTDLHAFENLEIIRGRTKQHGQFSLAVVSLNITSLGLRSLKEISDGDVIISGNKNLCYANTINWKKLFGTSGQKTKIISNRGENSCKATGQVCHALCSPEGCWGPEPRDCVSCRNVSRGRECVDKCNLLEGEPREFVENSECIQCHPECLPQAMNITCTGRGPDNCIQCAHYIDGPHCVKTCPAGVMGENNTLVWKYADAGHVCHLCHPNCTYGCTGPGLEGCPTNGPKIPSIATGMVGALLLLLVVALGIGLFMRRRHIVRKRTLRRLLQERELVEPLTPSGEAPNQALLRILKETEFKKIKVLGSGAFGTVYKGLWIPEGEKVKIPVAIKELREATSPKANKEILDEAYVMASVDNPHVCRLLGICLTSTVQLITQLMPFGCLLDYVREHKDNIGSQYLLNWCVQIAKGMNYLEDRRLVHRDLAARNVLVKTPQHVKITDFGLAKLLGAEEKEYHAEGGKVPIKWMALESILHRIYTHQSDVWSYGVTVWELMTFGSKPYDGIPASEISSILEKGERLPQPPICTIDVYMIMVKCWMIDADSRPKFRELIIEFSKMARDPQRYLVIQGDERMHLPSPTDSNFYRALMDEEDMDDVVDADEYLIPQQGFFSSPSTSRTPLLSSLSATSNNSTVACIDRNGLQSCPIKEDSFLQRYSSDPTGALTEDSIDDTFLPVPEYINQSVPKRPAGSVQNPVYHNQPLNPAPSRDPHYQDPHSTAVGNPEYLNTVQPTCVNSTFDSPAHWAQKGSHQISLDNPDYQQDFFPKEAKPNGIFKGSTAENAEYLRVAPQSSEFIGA
Dickkopf-related protein 1 (Homo sapiens), sequence (O94907 whole entry, looked up): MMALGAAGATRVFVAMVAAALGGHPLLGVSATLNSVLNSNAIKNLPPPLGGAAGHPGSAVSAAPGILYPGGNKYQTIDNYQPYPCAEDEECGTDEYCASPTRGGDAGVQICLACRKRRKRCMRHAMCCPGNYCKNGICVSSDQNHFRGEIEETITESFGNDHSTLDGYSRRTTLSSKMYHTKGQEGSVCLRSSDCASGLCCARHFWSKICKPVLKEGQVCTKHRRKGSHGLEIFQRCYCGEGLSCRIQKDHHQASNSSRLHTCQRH
Follistatin-related protein 3 (Homo sapiens), sequence (O95633 whole entry, looked up): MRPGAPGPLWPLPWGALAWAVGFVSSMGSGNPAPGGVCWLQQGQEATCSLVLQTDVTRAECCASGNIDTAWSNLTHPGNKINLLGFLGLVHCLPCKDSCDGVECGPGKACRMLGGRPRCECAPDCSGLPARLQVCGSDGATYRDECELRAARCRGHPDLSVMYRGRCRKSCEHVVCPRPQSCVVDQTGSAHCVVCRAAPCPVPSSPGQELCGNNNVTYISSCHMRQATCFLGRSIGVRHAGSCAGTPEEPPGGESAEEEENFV

Regarding `C=C(COC)/C(=C/C[C@H](OC(C)=O)c1ccccc1OCCO)c1cc(C(=O)OC)ccc1OC`, the composite z-score in [1] is 0.989; in test [2], -0.103; in test [3], -0.0952; in [5], 1.05; in test [6] it was 0.196; in test [7], -0.607. Further, the composite z-score is 0.186 in test [8]; 0.189 in [9]; 0.289 in test [10]; 0.992 in test [11]; -0.138 in test [13]; -0.471 in [14]. In addition, the composite z-score is -1.12 in [15]; -0.124 in test [16]; 0.13 in test [17]; -0.194 in test [18]; -0.134 in [19]; 1.63 in test [20]. In addition, the z-score in test [4] was -0.907 (inactive); in [12], -1.91.
Consider `COC(=O)[C@@]1(Cc2ccc(OC)cc2)[C@H]2c3cc(C(=O)N4CCCC4)n(Cc4ccc(Cl)c(C(F)(F)F)c4)c3C[C@H]2CN1C(=O)c1ccccc1`, for which the composite z-score was 1.38 in test [1]; 1.62 in [2]; 1.23 in [3]; 0.927 in test [5]; 1.27 in [6]; -0.02 in test [7]. The composite z-score in test [8] is 1.36; in [9], -0.428; in test [10], 0.822; in test [11], 1.47; in [13] it was 0.0524; in test [14], 2.74. The composite z-score in test [15] turned out to be 1.35; in test [16], 0.207; in test [17], 0.165; in test [18], 2.07; in test [19], 1.98; in test [20], 1.62. The results for the z-score in test [4] and in [12] were -0.75 (inactive) and -2, respectively.
In the case of `COC(=O)[C@@]1(Cc2ccccc2)[C@H]2c3cc(C(=O)N(C)C)n(CCSC(=N)N)c3C[C@H]2CN1C(=O)c1ccccc1`, the composite z-score in test [1] was 1.16; in test [2] it was 0.743; in [3], 1; in [5] it was -0.315; in test [6], -0.102; in test [7], -0.649. Further, the composite z-score is -0.406 in test [8]; -1.49 in test [9]; 1.01 in test [10]; -0.98 in test [11]; -0.76 in [13]; 0.96 in [14]. Besides, the composite z-score was 0.0575 in [15]; -0.0006 in [16]; -0.138 in [17]; 1.39 in test [18]; 3.21 in test [19]; -0.351 in [20]. Also, the z-score in test [4] is 0.61 (inactive); in test [12] it was -0.588.
In the case of `O=C(NCc1ccc(F)cc1)[C@H]1C[C@H]2C(=O)N3CCC[C@H]3C(=O)N2[C@H]1c1ccc(O)cc1`, the composite z-score was 0.605 in test [1]; -0.294 in test [2]; -0.292 in test [3]; -0.0335 in [5]; -0.73 in [6]; 0.192 in test [7]. The composite z-score in [8] was -0.423; in [9], 0.889; in test [10], -0.964; in [11], -0.512; in [13] it was 0.124; in test [14], -0.178. Further, the composite z-score in test [15] is -0.386; in test [16], -0.176; in [17], -0.366; in test [18], -0.344; in test [19], 0.424; in test [20], -0.374. For the same compound, the z-score is -1.62 (inactive) in test [4] and 0.85 in test [12].
Turning to `[N-]=[N+]=Nc1ccccc1C[C@@]1(C(=O)NCC(O)CO)N=C(c2ccc(OCCCO)cc2)O[C@@H]1c1ccccc1` (stereo not given in full), the composite z-score in test [1] was 0.973; in test [2], 0.262; in test [3], 0.9; in [5] it was -0.134; in test [6], 0.119; in test [7] it was -1.16. The composite z-score in test [8] is -0.932; in test [9] it was -1.17; in test [10], 0.0121; in test [11], 0.355; in test [13], -1.28; in [14], 0.754. The composite z-score in [15] is 0.0985; in [16] it was 0.0431; in test [17], 0.151; in test [18], 0.0308; in test [19], 1.48; in test [20], -0.422. The z-score in test [4] was -0.0949 (inactive); in test [12], -0.688.
